Test results taken from PubChem BioAssay (EPA / NIEHS).
Where “and” joins values, the source holds several entries; their conditions need not be identical. Equal entries are not always repeated. Inconclusive results are not listed. Where a structure was tested more than once in an assay, its records may differ in their call. Calls of active or inactive are those of the source. How the source made its calls: active means hit-call score of the fitted dose curve at least 0.9, where 1 is the maximum; inconclusive means response in the unintended direction; inactive means score below 0.9.

Assays:
[1] = target: bovine Estrogen Receptor (ER), ESR1 (gene 407238) (UniProt P49884); experiment: NVS_NR_bER: NovaScreen (NVS) Nuclear Receptor Binding Assay for bovine Estrogen Receptor (ER) (AID 2283345);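 further: actives lower the bound radioligand count which means they displace the ER ligand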
Sequence of bovine Estrogen Receptor (ER), ESR1 (gene 407238) (P49884 whole entry, looked up): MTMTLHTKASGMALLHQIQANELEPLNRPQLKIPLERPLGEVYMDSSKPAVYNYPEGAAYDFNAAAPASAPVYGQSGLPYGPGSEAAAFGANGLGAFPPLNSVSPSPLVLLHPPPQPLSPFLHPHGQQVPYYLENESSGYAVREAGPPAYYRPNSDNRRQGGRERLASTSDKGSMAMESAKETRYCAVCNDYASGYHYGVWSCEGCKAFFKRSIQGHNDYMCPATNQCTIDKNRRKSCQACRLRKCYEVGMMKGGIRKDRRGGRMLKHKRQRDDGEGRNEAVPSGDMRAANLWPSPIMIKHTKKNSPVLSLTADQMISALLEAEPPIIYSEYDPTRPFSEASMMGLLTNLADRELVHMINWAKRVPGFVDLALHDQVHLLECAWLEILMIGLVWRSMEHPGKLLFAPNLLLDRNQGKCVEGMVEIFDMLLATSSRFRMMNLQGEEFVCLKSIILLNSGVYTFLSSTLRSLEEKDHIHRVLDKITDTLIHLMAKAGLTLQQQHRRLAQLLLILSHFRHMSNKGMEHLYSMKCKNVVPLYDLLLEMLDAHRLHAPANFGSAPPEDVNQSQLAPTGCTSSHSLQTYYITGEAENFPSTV
Procedure, shortened: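 Scintillation counting of displaced radioligand gave the readout; bovine uterine membrane extract supplied the receptor. Measured 18 h post-dose, normalized to DMSO baseline. Single 25 uM duplicate screen preceded concentration-response follow-up.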

[2] = target: Estrogen receptor (Homo sapiens) (UniProt P03372); experiment: OT_ER_ERaERa_1440: Odyssey Thera (OT) 24-hour HEK293T Protein-Complementation Assay for Estrogen Receptor-alpha/-alpha Homodimer (AID 2283349);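 further: hits raise fluorescence above DMSO for agonists and antagonists alike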
Sequence of Estrogen receptor (Homo sapiens) (P03372 whole entry, looked up, the tested form may be a part): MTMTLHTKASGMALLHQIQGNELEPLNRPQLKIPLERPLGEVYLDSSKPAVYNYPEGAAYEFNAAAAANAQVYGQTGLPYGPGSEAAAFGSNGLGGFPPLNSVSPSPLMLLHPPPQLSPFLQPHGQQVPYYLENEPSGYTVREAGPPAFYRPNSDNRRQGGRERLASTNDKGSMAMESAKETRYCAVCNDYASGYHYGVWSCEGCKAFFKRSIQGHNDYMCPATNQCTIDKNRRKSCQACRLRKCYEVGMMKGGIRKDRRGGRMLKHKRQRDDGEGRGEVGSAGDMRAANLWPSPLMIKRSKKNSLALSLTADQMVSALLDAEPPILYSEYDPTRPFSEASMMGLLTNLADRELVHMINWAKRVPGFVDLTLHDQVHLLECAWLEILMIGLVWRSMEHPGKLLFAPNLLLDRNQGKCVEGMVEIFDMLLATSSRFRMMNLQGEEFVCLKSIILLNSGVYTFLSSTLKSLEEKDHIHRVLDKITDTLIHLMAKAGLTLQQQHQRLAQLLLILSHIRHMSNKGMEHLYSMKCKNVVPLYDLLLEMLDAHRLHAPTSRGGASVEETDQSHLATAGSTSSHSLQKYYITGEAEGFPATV
Procedure, shortened: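 Stably transfected HEK293T; ERα LBD homodimer PCA. 24 h dosing, fluorescence intensity read, gain-of-signal vs DMSO.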

[3] = target: Estrogen receptor (Homo sapiens) (UniProt P03372); experiment: OT_ER_ERaERa_0480: Odyssey Thera (OT) 8-hour HEK293T Protein-Complementation Assay for Estrogen Receptor-alpha/-alpha Homodimer (AID 2283351);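 further: rise in fluorescence from reassembled reporter fragments on ERα LBD homodimer in nucleus or whole cell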
Procedure, shortened: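 HEK293T cells stably expressing a PCA pair of ER alpha LBD (residues 310-547) were dosed for 8 hours. The gain in fluorescence intensity, nuclear for agonists and whole-cell for antagonists, was measured by laser scanning cytometry against DMSO vehicle.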

[4] = target: Estrogen receptor (Homo sapiens) + Estrogen receptor beta (Homo sapiens) (UniProt P03372+Q92731); experiment: OT_ER_ERaERb_0480: Odyssey Thera (OT) 8-hour HEK293T Protein-Complementation Assay for Estrogen Receptor-alpha/-beta Heterodimer (AID 2283352)
Sequence of Estrogen receptor (Homo sapiens) + Estrogen receptor beta (Homo sapiens) (P03372 whole entry, looked up, the tested form may be a part): as above
Sequence of Estrogen receptor (Homo sapiens) + Estrogen receptor beta (Homo sapiens) (Q92731 whole entry, looked up, the tested form may be a part): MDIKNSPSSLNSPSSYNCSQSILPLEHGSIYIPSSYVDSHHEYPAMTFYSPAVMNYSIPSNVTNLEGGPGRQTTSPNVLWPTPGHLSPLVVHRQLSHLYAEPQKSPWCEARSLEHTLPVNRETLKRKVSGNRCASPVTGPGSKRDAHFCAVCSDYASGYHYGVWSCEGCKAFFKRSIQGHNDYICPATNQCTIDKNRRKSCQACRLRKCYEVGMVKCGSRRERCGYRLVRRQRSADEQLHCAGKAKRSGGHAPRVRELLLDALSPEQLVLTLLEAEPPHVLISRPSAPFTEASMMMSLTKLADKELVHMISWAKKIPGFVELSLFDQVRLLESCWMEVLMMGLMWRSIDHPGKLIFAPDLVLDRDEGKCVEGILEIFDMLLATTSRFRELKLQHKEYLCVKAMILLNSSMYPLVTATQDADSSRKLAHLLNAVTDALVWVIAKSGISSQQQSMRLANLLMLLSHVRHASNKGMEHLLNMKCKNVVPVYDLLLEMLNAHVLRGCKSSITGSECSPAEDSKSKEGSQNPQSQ
Procedure, shortened: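 Human HEK293T cells were treated for 8 hours and receptor heterodimerisation was detected through reconstitution of a fluorescent reporter split between ER-alpha and ER-beta ligand-binding domains. Activity was analysed as gain of signal against DMSO.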

[5] = target: Estrogen receptor (Homo sapiens) (UniProt P03372); experiment: NVS_NR_hER: NovaScreen (NVS) Nuclear Receptor Binding Assay for human Estrogen Receptor (ER) (AID 2283348)
Procedure, shortened: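 Radiodetection of ligand displacement in a lysate-based, cell-free format using MCF7 extracts, read at 18 hours. Duplicate 25 uM primary testing, then concentration series for actives.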

[6] = target: Androgen Receptor/SRC-1 Co-activator, AR (gene 367) (UniProt P10275); experiment: OT_AR_ARSRC1_0960: Odyssey Thera (OT) 16-hour HEK293T Protein-Complementation Assay for Androgen Receptor/SRC-1 Co-activator (AID 2283353);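 further: actives raise the signal above DMSO so potency reflects increased AR and SRC-1 complex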
Sequence of Androgen Receptor/SRC-1 Co-activator, AR (gene 367) (P10275 whole entry, looked up, the tested form may be a part): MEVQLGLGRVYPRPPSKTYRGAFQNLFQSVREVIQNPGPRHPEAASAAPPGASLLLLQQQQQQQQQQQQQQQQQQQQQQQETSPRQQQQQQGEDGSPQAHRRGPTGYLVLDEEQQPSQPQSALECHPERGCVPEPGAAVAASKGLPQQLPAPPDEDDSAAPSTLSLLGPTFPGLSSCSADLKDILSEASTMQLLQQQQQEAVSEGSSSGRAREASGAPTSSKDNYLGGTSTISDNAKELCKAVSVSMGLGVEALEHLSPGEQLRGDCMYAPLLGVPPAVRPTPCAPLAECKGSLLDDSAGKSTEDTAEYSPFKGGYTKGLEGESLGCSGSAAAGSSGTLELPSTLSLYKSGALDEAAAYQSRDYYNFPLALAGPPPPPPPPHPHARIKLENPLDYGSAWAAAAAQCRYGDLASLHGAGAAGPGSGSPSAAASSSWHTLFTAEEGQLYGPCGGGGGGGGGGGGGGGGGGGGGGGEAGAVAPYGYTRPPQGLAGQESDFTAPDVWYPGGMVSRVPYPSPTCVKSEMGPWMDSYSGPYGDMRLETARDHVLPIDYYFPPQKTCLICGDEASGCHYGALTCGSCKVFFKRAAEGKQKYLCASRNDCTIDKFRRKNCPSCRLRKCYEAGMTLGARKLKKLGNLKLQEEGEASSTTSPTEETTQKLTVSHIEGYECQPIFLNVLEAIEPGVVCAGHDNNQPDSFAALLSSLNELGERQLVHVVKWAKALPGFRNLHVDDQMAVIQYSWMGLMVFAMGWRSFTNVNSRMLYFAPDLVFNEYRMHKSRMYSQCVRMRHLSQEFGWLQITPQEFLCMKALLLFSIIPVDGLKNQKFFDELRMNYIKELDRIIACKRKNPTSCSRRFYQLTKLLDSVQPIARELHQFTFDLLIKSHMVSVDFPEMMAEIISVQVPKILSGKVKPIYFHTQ
Procedure, shortened: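 Endpoint is gain-of-signal N/C fluorescence ratio in the 488 nm channel versus DMSO, from at least 400 cells per image, measured 16 h post-dosing. Cells: HEK293T stably carrying split-Venus AR/SRC-1 complementation constructs.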

[7] = target: Androgen Receptor/SRC-1 Co-activator, AR (gene 367) (UniProt P10275); experiment: OT_AR_ARSRC1_0480: Odyssey Thera (OT) 8-hour HEK293T Protein-Complementation Assay for Androgen Receptor/SRC-1 Co-activator (AID 2283354);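 further: hits raise the complementation signal above DMSO so AC50 marks enhancers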
Procedure, shortened: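 After 8 h dosing, stably expressing HEK293T cells with split-Venus AR/SRC-1 fusions were imaged (488, 635nm). The 488nm N/C ratio per image gave the endpoint, analysed in the positive direction against DMSO.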

[8] = target: chimpanzee Androgen Receptor (AR), AR (gene 747460) (UniProt O97775); experiment: NVS_NR_cAR: NovaScreen (NVS) Nuclear Receptor Binding Assay for chimpanzee Androgen Receptor (AR) (AID 2283346);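 further: radioligand displacement from AR measured by scintillation counting in a cell-free assay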
Sequence of chimpanzee Androgen Receptor (AR), AR (gene 747460) (O97775 whole entry, looked up): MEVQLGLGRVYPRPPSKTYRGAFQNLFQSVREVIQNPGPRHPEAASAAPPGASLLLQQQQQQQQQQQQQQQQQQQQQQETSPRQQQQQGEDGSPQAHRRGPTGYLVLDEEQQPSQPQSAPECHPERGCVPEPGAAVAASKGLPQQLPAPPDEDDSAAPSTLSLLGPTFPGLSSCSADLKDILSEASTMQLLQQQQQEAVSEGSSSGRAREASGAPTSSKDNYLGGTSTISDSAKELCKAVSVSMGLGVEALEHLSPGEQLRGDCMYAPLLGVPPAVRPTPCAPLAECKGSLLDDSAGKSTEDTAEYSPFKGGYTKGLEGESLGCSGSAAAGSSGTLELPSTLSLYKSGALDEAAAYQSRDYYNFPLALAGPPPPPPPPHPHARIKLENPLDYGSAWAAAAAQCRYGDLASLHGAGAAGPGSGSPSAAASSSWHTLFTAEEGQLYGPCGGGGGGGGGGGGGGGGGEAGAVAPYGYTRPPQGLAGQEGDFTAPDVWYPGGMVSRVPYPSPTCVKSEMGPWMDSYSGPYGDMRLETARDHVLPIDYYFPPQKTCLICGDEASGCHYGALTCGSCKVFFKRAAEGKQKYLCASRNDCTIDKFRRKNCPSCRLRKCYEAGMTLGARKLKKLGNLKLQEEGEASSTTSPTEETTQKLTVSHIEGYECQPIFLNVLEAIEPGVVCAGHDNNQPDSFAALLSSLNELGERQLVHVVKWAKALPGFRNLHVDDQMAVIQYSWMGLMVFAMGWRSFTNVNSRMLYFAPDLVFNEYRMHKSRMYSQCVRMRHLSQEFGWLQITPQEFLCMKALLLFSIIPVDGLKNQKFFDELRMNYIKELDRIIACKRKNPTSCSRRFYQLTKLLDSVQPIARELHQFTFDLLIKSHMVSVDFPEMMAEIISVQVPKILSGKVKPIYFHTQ
Procedure, shortened: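 Cell-free radioligand displacement using receptor protein extracted from Sf9/Sf21 cells; bound radioligand measured by scintillation counting 72 hours after chemical dosing. Loss of signal versus DMSO baseline indicates binding; primary screen single-concentration in duplicate at 25 uM, actives followed in concentration series.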

[9] = target: Bile acid receptor (Homo sapiens) (UniProt Q96RI1); experiment: NVS_NR_hFXR_Antagonist: NovaScreen (NVS) Nuclear Receptor Binding Assay for human Farnesoid X Receptor Antagonism (FXR) (AID 2283350)
Sequence of Bile acid receptor (Homo sapiens) (Q96RI1 whole entry, looked up): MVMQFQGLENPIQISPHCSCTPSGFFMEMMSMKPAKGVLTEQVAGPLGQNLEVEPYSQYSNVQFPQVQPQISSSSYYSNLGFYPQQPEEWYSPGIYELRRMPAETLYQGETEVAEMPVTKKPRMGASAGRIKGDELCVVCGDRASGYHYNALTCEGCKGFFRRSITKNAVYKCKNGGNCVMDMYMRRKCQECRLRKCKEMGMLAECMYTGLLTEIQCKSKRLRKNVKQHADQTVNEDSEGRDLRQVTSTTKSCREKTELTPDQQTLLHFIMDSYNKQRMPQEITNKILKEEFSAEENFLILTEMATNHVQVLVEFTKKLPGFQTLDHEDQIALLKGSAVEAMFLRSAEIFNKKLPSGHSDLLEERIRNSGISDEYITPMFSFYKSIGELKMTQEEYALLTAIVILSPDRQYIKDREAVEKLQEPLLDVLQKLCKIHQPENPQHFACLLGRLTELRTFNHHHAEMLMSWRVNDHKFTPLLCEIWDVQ
Procedure, shortened: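 Antagonist-format time-resolved FRET binding assay with extracted human receptor protein, read 1 hour after compound addition. Compounds first screened at 25 uM in duplicate, then actives tested in concentration series, with loss of signal relative to DMSO.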

[10] = target: human Constitutive Androstane Receptor (CAR), NR1I3 (gene 9970) (UniProt Q14994); experiment: NVS_NR_hCAR_Antagonist: NovaScreen (NVS) Nuclear Receptor Binding Assay for human Constitutive Androstane Receptor Antagonism (CAR) (AID 2283344)
Sequence of human Constitutive Androstane Receptor (CAR), NR1I3 (gene 9970) (Q14994 whole entry, looked up): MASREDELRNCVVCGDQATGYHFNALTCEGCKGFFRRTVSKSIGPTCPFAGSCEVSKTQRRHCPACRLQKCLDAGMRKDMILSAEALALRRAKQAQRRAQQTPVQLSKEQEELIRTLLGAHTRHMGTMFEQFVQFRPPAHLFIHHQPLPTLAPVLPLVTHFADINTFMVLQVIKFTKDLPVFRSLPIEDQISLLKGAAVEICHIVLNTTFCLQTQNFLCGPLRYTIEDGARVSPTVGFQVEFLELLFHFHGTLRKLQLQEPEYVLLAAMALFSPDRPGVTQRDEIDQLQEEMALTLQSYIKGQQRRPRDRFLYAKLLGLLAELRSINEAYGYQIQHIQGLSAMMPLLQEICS
Procedure, shortened: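 Single 25 uM duplicate primary screen, with concentration-series follow-up on actives. Cell-free binding format run in antagonist mode, TR-FRET signal taken 1 h post-dose; activity is signal loss relative to DMSO.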

Measured: AC50

C=C(C)C(=O)OCCC(F)(F)C(F)(F)C(F)(F)C(F)(F)C(F)(F)C(F)(F)F
inactive: [1] | [2] | [3] | [4]

O=C(O)Cc1cc(I)c(Oc2cc(I)c(O)c(I)c2)c(I)c1
inactive: [1] | [5] | [2] | [3] | [4]

OCCC(F)(F)C(F)(F)C(F)(F)C(F)(F)C(F)(F)C(F)(F)C(F)(F)C(F)(F)F
not listed: [8] | [9] | [10]
inactive: all other assays above

CCC(C)(C)C1CCC(O)CC1 (configuration not stated)
active: [1] 16.4 µM and 12.9 µM | [8] 32.1 µM | [5] 3.1 µM and 2.51 µM | [3] 59.3 µM
inactive: [5] | [2] | [3]

C[C@@H]1C[C@H]2[C@@H]3CCC4=CC(=O)C=C[C@]4(C)[C@@]3(F)[C@@H](O)C[C@]2(C)[C@@]1(O)C(=O)COP(=O)(O)O
inactive: [1] | [5] | [2] | [3] | [4]
active: [8] 0.0307 µM

CCCCCCCCCCCCCC[N+](C)(C)C
active: [5] 35 µM
inactive: [8] | [3]

OC1CCC(C2CCCCC2)CC1 (configuration not stated)
active: [8] 22.4 µM | [3] 81.9 µM | [4] 50 µM and 34.5 µM and 48.7 µM
inactive: [1] | [8] | [5] | [2] | [3] | [4]

NC(=O)N1C(=O)C(C(=O)c2cc(Cl)cs2)c2cc(F)c(Cl)cc21 (configuration not stated)
inactive: [5] | [2] | [3] | [6] | [7]
active: [1] 25 µM

CCN(CC)CCNc1ccc(CNC=O)c2sc3ccc(OC)cc3c(=O)c12
inactive: [1] | [8] | [5] | [2] | [3]

O=[N+]([O-])c1ccc(O)cc1
inactive: [1] | [5] | [2] | [3]

CN1CCN(c2ccccc2/C=C2\SCCN(c3ccc(Cl)c(Cl)c3)C2=O)CC1
inactive: [1] | [2] | [9] | [3]

C#C[C@]1(O)CC[C@H]2[C@@H]3CCC4=CC(=O)CC[C@@H]4[C@H]3CC[C@@]21C
inactive: [1] | [2] | [3] | [4]
active: [8] 5.99 nM and 4.99 nM

O=C(OCCOCCOC(=O)c1ccccc1)c1ccccc1
inactive: [10] | [2] | [9] | [3]

CC[C@H](c1ccc(O)cc1)[C@@H](CC)c1ccc(O)cc1
inactive: [8] | [6] | [7]
active: [10] 0.00229 µM | [5] 0.0334 nM and 2.46 nM and 2.68 nM | [9] 8.83 µM | [6] 35.6 µM

O=C(O)c1ccccc1C(c1ccc(O)cc1)c1ccc(O)cc1
active: [10] 0.427 µM
not listed: [1] | [5] | [9]
inactive: all other assays above

ClC1=C(Cl)C(Cl)(Cl)C(Cl)=C1Cl
inactive: [1] | [5] | [2] | [3]

CCCCC(CC)COC(=O)CCCCC(=O)OCc1ccccc1 (configuration not stated)
inactive: [8] | [2] | [3] | [4]

O=C1OC2(c3ccccc31)c1cc(Br)c(O)c(Br)c1Oc1c2cc(Br)c(O)c1Br
inactive: [1] | [5]
active: [8] 38.1 µM | [5] 16.8 µM | [2] 62.2 µM | [3] 88.3 µM | [4] 78.2 µM

OC1CCCCC1
inactive: [5] | [2] | [3]
active: [5] 0.0267 µM

CCCCCCCCCCCCc1ccccc1S(=O)(=O)O
active: [10] 10.9 µM | [1] 39.1 µM | [5] 40.6 µM | [9] 12.2 µM
inactive: [2] | [3] | [6] | [7]

CC1=C(/C=C/C(C)=C/C=C/C(C)=C/C(=O)O)C(C)(C)CCC1
inactive: [1] | [5] | [2] | [3]

CC#C[C@]1(O)CC[C@H]2[C@@H]3CCC4=CC(=O)CCC4=C3[C@@H](c3ccc(N(C)C)cc3)C[C@@]21C
active: [1] 10 µM and 16.2 µM and 8.77 µM | [8] 16.7 nM and 46.7 nM
inactive: [1] | [2] | [9] | [3]

Cc1cc(CCN2CCN(c3nsc4ccccc34)CC2)cc2c1NC(=O)CC2(C)C
inactive: [1] | [5] | [2] | [3] | [4]
active: [6] 12.6 µM | [7] 15.4 µM

Cc1oc(-c2ccccc2)nc1CCOc1ccc(C[C@H](Nc2ccccc2C(=O)c2ccccc2)C(=O)O)cc1
active: [6] 45.4 µM
not listed: [4] | [9] | [10]
inactive: all other assays above

c1ccc2cc3c(ccc4ccccc43)cc2c1
inactive: [1] | [5] | [2] | [9] | [3]

COCC(C)O (configuration not stated)
inactive: [2] | [3]
active: [1] 3.69 µM | [5] 1.82 µM

CN1CCC[C@H]1c1cccnc1
inactive: [1] | [2] | [3] | [4]

CCC(=C(c1ccc(O)cc1)c1ccc(OCCN(C)C)cc1)c1ccccc1
active: [10] 18.2 µM | [8] 6.21 µM and 12.9 µM | [6] 19.8 µM and 20.2 µM and 19.2 µM | [7] 46.8 µM and 46.2 µM and 46.6 µM
inactive: [9] | [6] | [7]

COCC(C)OCC(C)O (configuration not stated)
inactive: [10] | [2] | [4] | [6] | [7]

CCCOC(=O)c1ccc(O)cc1
active: [5] 6.72 µM and 10.6 µM | [2] 31.2 µM | [3] 38.4 µM | [4] 16.7 µM
inactive: [1] | [8]

CCCCCCCC(=O)O
inactive: [10] | [2] | [3] | [4]

Oc1cc2ccccc2c2ccccc12
inactive: [1] | [5] | [2] | [3]
active: [8] 10.1 µM | [6] 7.07 µM | [7] 8.63 µM

OCCC(F)(F)C(F)(F)C(F)(F)C(F)(F)C(F)(F)C(F)(F)F
inactive: [2] | [3] | [4]

CCCCCCCCOC(=O)CCCCCCCCC(=O)OCCCCCCCC
inactive: [2] | [3] | [4]

CCc1nn(C2CCCCC2)c2cc(C3(C#N)CCC(C(=O)O)CC3)ccc12 (configuration not stated)
inactive: [5] | [2] | [3] | [4]

CC(=O)NC1(c2cccc(F)c2)CCN(CC[C@@]2(c3ccc(Cl)c(Cl)c3)CN(c3ccccc3)C(=O)CO2)CC1
inactive: [2] | [3]

CC(C)CCCCCCOC(=O)CCCCC(=O)OCCCCCCC(C)C
inactive: [2] | [9] | [3]

CC(C)(C)c1cc(C(C)(C)C)c(O)c(C(C)(C)C)c1
inactive: [2] | [3]
active: [4] 50 µM

CCCCOCCO
inactive: [2] | [3]

CC(C)(C)CC(C)(C)c1ccc(O)c(-n2nc3ccccc3n2)c1
inactive: [5] | [2] | [3] | [4]

CC(O)C(=O)O (configuration not stated)
inactive: [2] | [3]

CN(C)C=O
inactive: [5] | [2] | [3] | [4]

CCc1ccc(CCOc2ccc(CC3SC(=O)NC3=O)cc2)nc1 (configuration not stated)
active: [2] 75.1 µM | [3] 76.7 µM
inactive: [4]

O=c1c(-c2ccc(O)cc2)coc2cc(O)ccc12
inactive: [6] | [7]

c1ccc2c(c1)ccc1ccccc12
inactive: [2] | [3] | [6] | [7]

CC(O)CO (configuration not stated)
inactive: [2] | [9] | [3]

COC(=O)CCCCC(=O)OC
inactive: [2] | [3]

CCCCC(CC)COC(=O)CCCCC(=O)OCC(CC)CCCC (configuration not stated)
inactive: [2] | [9] | [3] | [4]

Oc1cccc(O)c1
inactive: [2] | [3] | [4]

N#C[C@@H]1CC(F)(F)CN1C(=O)CNC1CC2CCC(C1)N2c1ncccn1 (some centres not stated)
inactive: [2] | [3] | [4] | [6] | [7]

CCCCCCC(=O)O
inactive: [2] | [3]

CCOC(=O)CC(O)(CC(=O)OCC)C(=O)OCC
inactive: [2] | [3] | [4]

CC[C@H](C)[C@@H](C(=O)O)n1sc2ccccc2c1=O
inactive: [2] | [3] | [4]

Cc1cc(C)c(O)c(C)c1
inactive: [5] | [2] | [3]

CCCCCCCCCCCCN1CCCC1=O
inactive: [5] | [2]

CCCCCCCCCCCCCCCS(=O)(=O)Oc1ccccc1
inactive: [2] | [3] | [4]

CC(C)(C)c1cccc(C(C)(C)C)c1O
inactive: [2] | [3]

Nc1cccc2c(N)cccc12
inactive: [3] | [4]
active: [2] 11.9 µM

COc1ccc([N+](=O)[O-])cc1N
inactive: [2] | [3] | [4]

NC(=O)N(O)[C@@H]1C=C[C@H](Oc2cccc(Oc3ccc(F)cc3)c2)C1
inactive: [5] | [2] | [3] | [4]

Cc1ccc(S(=O)(=O)O)c(C)c1
inactive: [2] | [3]
active: [2] 56.2 µM

c1ccc2c(c1)Cc1ccccc1-2
inactive: [5] | [2] | [3] | [4]

CC(=O)CC(C)(C)O
inactive: [2] | [3] | [4] | [6] | [7]

CCCCCCCCC(=O)O
inactive: [2] | [3] | [4]

CC(C)(C)c1ccc(O)c(C(C)(C)C)c1
inactive: [2] | [3]
